Laboratory results from PubChem BioAssay AID1048 (The Scripps Research Institute Molecular Screening Center, 2008).
The campaign covered roughly 99,000 compounds. About 390 (0.39%) were called active. Rule as the data show it: active = TR-FRET ratio above about 2000; inactive = the rest. The sample as a whole holds a higher share of actives than the screen did.

Assay: signal artefacts in PPARgamma/SRC-3 readout – biochemical, TR-FRET ratio, artefact control for PPARgamma SRC-3 recruitment agonists (AID 1048)
Conditions: TR-FRET artefact counter-screen, PPARgamma/SRC-3 format; at 8 µM; stronger effect = higher value

Compound | TR-FRET ratio
Cc1ccccc1-c1n[nH]c(=S)n1/N=C/c1ccc(-c2ccccc2Br)o1 | 2150 (active)
Fc1ccccc1Cc1ccc(Cl)nn1 | 1250 (inactive)
COC(=O)c1ccc(/C=N/OCC(=O)Nc2cc(F)ccc2F)cc1 | 1390 (inactive)
CC1COc2ccccc2N1C(=O)c1cccnc1Cl (stereo unspecified) | 1670 (inactive)
CC1(C)CC(=O)C(C2c3ccccc3S(=O)(=O)c3ccccc32)C(=O)C1 | 1570 (inactive)
C/C(N)=C(/C#N)C(=O)COC(=O)CNS(=O)(=O)c1ccc(C)cc1 | 1640 (inactive)
CSCC(=O)N1CCCC(C(=O)c2cc(F)ccc2F)C1 (stereo unspecified) | 1400 (inactive)
OCCC1CN(Cc2cnc(-c3ccccc3)s2)CCN1CCc1ccccc1 (stereo unspecified) | 1800 (inactive)
COCCn1c(=O)[nH]c(=O)c2cc(C(=O)c3cc(OC)ccc3O)cnc21 | 1460 (inactive)
CCOc1ccc(N2C(=O)CN(c3cccc4ccccc34)C2=S)cc1 | 1810 (inactive)
Cc1ccc(-c2cc(C(=O)NCc3cn(C)nc3C)c3cc(Br)ccc3n2)cc1 | 3150 (active)
O=C(NCCCN1CCOCC1)c1ccc(N2CCCC2)c([N+](=O)[O-])c1 | 1590 (inactive)
O=C(Cc1ccccc1)NNC(=O)C1CCN(c2ncccn2)CC1 | 1500 (inactive)
CC(C)(C)C1CCC(C(=O)Nc2cccnc2)CC1 (stereo unspecified) | 1510 (inactive)
CC(NC(=O)COC(=O)c1ccc(Cl)cc1O)c1ccc(F)cc1 (stereo unspecified) | 1480 (inactive)
CC(=O)Nc1ccc(NC(=O)C(C)n2c3ccccc3c3nc(=O)cc(C)n32)cc1 (stereo unspecified) | 1620 (inactive)
Cc1ccc(S(=O)(=O)NCCC(=O)Nc2ccc(C)c(Cl)c2)cc1C | 1640 (inactive)
O=C(O)c1ccc2c3c(cccc13)C(=O)N(OS(=O)(=O)c1ccccc1)C2=O | 1490 (inactive)
NC(=O)C[C@@H]1NC(=O)CNC(=O)c2cc([N+](=O)[O-])cc(I)c2NCCC(C(N)=O)NC1=O (stereo partly specified) | 1320 (inactive)
CC(C)(C)c1ccc(NC(=O)COC(=O)CCc2nc3ccccc3c(=O)[nH]2)cc1 | 1560 (inactive)
Fc1ccc(COc2cccc(-c3n[nH]c(=S)o3)c2)cc1 | 2970 (active)
O=C1CCCC(O)=C1N=Nc1ccc2ncsc2c1 | 1660 (inactive)
CCOC(=O)C1CCCN(C(=O)/C=C/c2ccc(OC)cc2)C1 (stereo unspecified) | 1570 (inactive)
CC(C)(C)NC(=O)COC(=O)c1cc(Cl)ccc1[N+](=O)[O-] | 1550 (inactive)

Compound | TR-FRET ratio
O=S(=O)(NC1CC1)c1ccc2c3c(cccc13)CC2 | 1560 (inactive)
Cc1ccc(C(=O)OC(C)CN2CCOCC2)cc1 (stereo unspecified) | 1500 (inactive)
CCOC(=O)c1ccc(NC(=O)c2cc(=O)[nH]c3ccccc23)cc1 | 1550 (inactive)
Cc1ccc(C(=O)NCC(=O)O)s1 | 1560 (inactive)
CCN(CC(=O)NCCc1ccccc1)S(=O)(=O)c1ccc(C)cc1 | 1520 (inactive)
Cc1ccc2nsnc2c1NC(=O)c1ccccc1[N+](=O)[O-] | 1630 (inactive)
CCN(CCCNC(=O)CSc1cc(=O)n(C)c2cc(Cl)ccc12)Cc1ccccc1 | 2580 (active)
CCOC(=O)c1sc(NC(=O)COc2ncnc3ccccc23)c(C(=O)OCC)c1C | 1650 (inactive)
O=C(NCc1ccncc1)NC12CC3CC(CC(C3)C1)C2 | 1490 (inactive)
COCCN(C(=S)Nc1ccccc1OC)C1CCN(C(C)C)CC1 | 1690 (inactive)
Cc1cccc(C)c1NC(=O)C1(C)c2cccc[n+]2CC(=O)N1Cc1cccs1 (stereo unspecified) | 1340 (inactive)
S=c1[nH]nc(-c2ccccc2)n1/N=C/c1c[nH]c2ccccc12 | 1470 (inactive)
CCOC(=O)c1c(NC(=O)C(C)Sc2c[nH]c3ccccc23)sc2c1CCC2 (stereo unspecified) | 3480 (active)
CCOC(=O)N/N=C/c1cccnc1 | 1540 (inactive)
O=C(Nc1ccc(NC(=O)c2ccco2)c(Cl)c1)c1cccc([N+](=O)[O-])c1 | 1700 (inactive)
CC(C)(C)NC(=O)c1ccc(Cn2cc(C(F)(F)F)ccc2=O)cc1 | 1730 (inactive)
CCCN(CC(=O)Nc1ccc(C(N)=O)cc1)CC(=O)Nc1ccccc1C | 1400 (inactive)
Cc1c(C(=O)Nc2ccccc2)sc2nc3n(c(=O)c12)CCCCC3 | 1500 (inactive)
Cc1cccc(NC(=O)c2sc(-c3ccccc3)nc2-c2ccc([N+](=O)[O-])cc2)c1 | 1630 (inactive)
O=C(NCc1ccccn1)c1cc(Br)ccc1Cl | 1620 (inactive)
CCC(=O)Nc1cc(C(F)(F)F)ccc1N1CCCC1 | 1710 (inactive)
COn1c(-c2ccc(Cl)cc2Cl)nc2ncccc21 | 1970 (inactive)
CCc1cc(CNC(=O)CC2C(=O)NCCN2CC2CCCCC2)on1 (stereo unspecified) | 1630 (inactive)
O=S1(=O)CC/C(=N\Nc2ccc(F)cc2)c2ccsc21 | 1680 (inactive)

Compound | TR-FRET ratio
CCOc1ccc(CCNC(=O)CSc2cc(=O)n(C)c3ccc(Cl)cc23)cc1OCC | 1800 (inactive)
O=C(COC(=O)c1c2c(nc3ccccc13)CCCC2)c1ccc(Br)s1 | 4220 (active)
CN1CCC(=NNC(=O)CN(c2cccc(Cl)c2)S(C)(=O)=O)CC1 | 1650 (inactive)
O=C(Nc1ccncc1)c1cc(-c2ccccn2)nc2ccc(Br)cc12 | 1720 (inactive)
O=C(CCC(=O)NNc1nc2ccccc2c2nc(-c3ccccc3)nn12)NCCCN1CCCC1=O | 1570 (inactive)
Cn1cnnc1Sc1ccc(CN2CCN(C3CCCC3)C(CCO)C2)o1 (stereo unspecified) | 1420 (inactive)
O=C(O)Cc1sc(-c2ccc(C(=O)O)cc2)nc1-c1ccccc1 | 1690 (inactive)
Cc1ccc(OCC(=O)NNC(=S)NCc2ccccc2)cc1 | 1530 (inactive)
COc1ccc(N2CCN(C(=O)CNS(=O)(=O)c3ccc(C)c(C)c3)CC2)cc1 | 1450 (inactive)
OCC1(CCc2ccccc2)CCN(Cc2ccc3nsnc3c2)CC1 | 2140 (active)
COc1ccc(CC(NC(C)=O)C(=O)NC2CCN(C(=O)C3CC3)CC2)cc1OC (stereo unspecified) | 1430 (inactive)
CCCOc1ccc(N/C=C/C(=O)C(C)(C)C)cc1 | 1370 (inactive)
CC(=O)c1cccc(CN2CCC(CO)(Cc3ccccc3)CC2)c1 | 1520 (inactive)
COc1cccc(NC(=O)CC(c2ccc(OC(C)C)cc2)c2ccccc2OC)c1 (stereo unspecified) | 1470 (inactive)
COCCCNc1nc2c(-c3cccc(C(F)(F)F)c3)nnn2c2ccccc12 | 2690 (active)
O=C(NCc1cccs1)c1cc(-c2ccccn2)nc2ccc(Br)cc12 | 2270 (active)
CC1=CC=CN2C1=NC(=O)CC2(C)C(=O)N(CC(=O)NC1CCCC1)c1ccccc1C (stereo unspecified) | 1450 (inactive)
O=C(CC1SC(=Nc2ccccc2F)N(CCN2CCOCC2)C1=O)Nc1ccc(F)cc1F (stereo unspecified) | 1720 (inactive)
O=C(Nc1c2c(nc3ccccc13)CCCC2)c1ccccc1Br | 1760 (inactive)
COc1cc(CN(C)Cc2nc3cc(C(F)(F)F)ccc3c(=O)[nH]2)ccc1OC(F)F | 1340 (inactive)
O=C(N1CCCCC1)N1CCN(C(=O)N2CCCCC2)CC1 | 1530 (inactive)
CCOc1ccc(NC(=O)CSc2ncnc3c2sc2ccccc23)cc1 | 3140 (active)
O=C(CSc1cccc[n+]1[O-])NCCCc1ccccc1 | 1360 (inactive)
COc1ccc(C(=O)Nc2ccc(NC(=O)C(C)C)nc2)cc1 | 1500 (inactive)

Compound | TR-FRET ratio
O=C(Nc1ccc2ccccc2c1)/C(=C\c1ccc2c(c1)OCO2)NC(=O)c1ccco1 | 1560 (inactive)
Cc1cccc(-c2ncc(CN3CCC(CO)(CCCc4ccccc4)CC3)cn2)c1 | 1420 (inactive)
COc1ccc(C2(CNC(=O)Cc3ccc(OC)c(OC)c3)CCCC2)cc1 | 1430 (inactive)
Cc1ccnc(NC(=O)CCC(=O)N(CC(=O)NCCc2ccccc2)Cc2cccs2)c1 | 1720 (inactive)
CCc1nnc(NC(=O)CSc2nnnn2-c2cccc(C(C)=O)c2)s1 | 1550 (inactive)
C=CCn1nc(-c2ccccc2)c2c(C)onc2c1=O | 1650 (inactive)
CCOP(=O)(OCC)C(Nc1ccc([N+](=O)[O-])cc1)c1ccc(Cl)cc1 (stereo unspecified) | 1560 (inactive)
Cn1c(=O)cc(SCC(=O)N2CCCC2)c2cc(Cl)ccc21 | 3460 (active)
CCC(=O)Nc1sc(C(=O)Nc2ccccc2)c(C)c1C(=O)OC | 1430 (inactive)
Cc1nc(N2CCOCC2)c2c(C)c(C(=O)Nc3ccc(C(F)(F)F)cc3)sc2n1 | 1750 (inactive)
O=C(CCc1ccccc1)Nc1ccc(NC(=O)C2CCCCC2)nc1 | 1430 (inactive)
CCC(C(=O)OCC(=O)Nc1ccc(C(=O)Nc2ccc(OC)cc2)cc1)c1ccccc1 (stereo unspecified) | 1460 (inactive)
COc1ccc(NS(=O)(=O)c2cc(NC(=O)C3CCCCC3)ccc2N2CCOCC2)cc1 | 1510 (inactive)
CN(CC(=O)N1CCN(c2ccccc2)CC1)S(=O)(=O)c1cccs1 | 1700 (inactive)
COc1ccc(C2CC(c3cccs3)=NN2C(=O)COC(=O)c2cc3ccccc3cc2O)cc1OC (stereo unspecified) | 1600 (inactive)
CC(C)NC(=O)c1ccc(Cl)cc1Cl | 1730 (inactive)
CCc1ccc(-n2c(SCc3cc(=O)n4cc(Br)ccc4n3)nc3[nH]ncc3c2=O)cc1 | 2480 (active)
CC(=O)c1ccc(S(=O)(=O)Nc2ccc(C(=O)NCC(c3ccccc3)N(C)C)cc2)cc1 (stereo unspecified) | 1580 (inactive)
COc1cccc(CC2(CO)CCCN(Cc3nc(-c4cccs4)oc3C)C2)c1 (stereo unspecified) | 1600 (inactive)
CN(C)c1ccc(/C=N/Nc2cc(N3CCOCC3)nc(N3CCOCC3)n2)cc1 | 2070 (active)
COc1ccc(-n2c(=S)[nH]c3sc4c(c3c2=O)CCc2ccccc2-4)cc1 | 1560 (inactive)
O=C(COC(=O)c1ccccc1F)Nc1cc(S(=O)(=O)N2CCOCC2)ccc1N1CCCC1 | 1600 (inactive)
Cn1nnnc1NCc1ccc(Cl)c(Cl)c1 | 1750 (inactive)
O=[N+]([O-])c1ccccc1SNc1ccccn1 | 1510 (inactive)
